Inconclusive results are not listed. Active and inactive are the calls of the source. The call rests on the fitted dose curve; in most records, active means well fitted curve in the direction sought with a large enough effect; inconclusive means small, poorly fitted or top-dose-only effect, or another doubt; inactive means no such curve, though single readings can be large; an effect the other way counts as inactive or inconclusive.
Legend:
[1] = Primary qHTS for inhibitors of nuclear receptor binding SET domain protein 2 (NSD2) in an RCH-ACV wild type WT cells (2C) (AID 1645877); further: nearly all actives have a fitted effect of over 70% in size; further: potency means the concentration at half of the fitted maximal effect; on activity change, negative = cell killing: on the % scale 0 is the no-effect control and ±100 the full control effect
[2] = molecular target: Glutathione peroxidase 1 (Homo sapiens) (UniProt P07203); experiment: Primary qHTS Assay for Inhibitors of Recombinant Selenoprotein Glutathione Peroxidase 1 (GPX1) (AID 1845191); further: nearly all actives have a fitted effect of over 65% in size; on activity, negative = inhibition: on the % scale 0 is the no-effect control and ±100 the full control effect
Chain of Glutathione peroxidase 1 (Homo sapiens) (P07203 whole entry, looked up): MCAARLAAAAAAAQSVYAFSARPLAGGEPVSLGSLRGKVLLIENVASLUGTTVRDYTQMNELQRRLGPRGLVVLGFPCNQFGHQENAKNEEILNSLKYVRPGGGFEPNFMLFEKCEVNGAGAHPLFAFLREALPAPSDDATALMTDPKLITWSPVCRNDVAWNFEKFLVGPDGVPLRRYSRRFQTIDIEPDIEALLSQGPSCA
Procedure, shortened: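 10 nM GPX1 + cpd, 30 min RT; start w/ 1 mM GSH, 0.5 mM cumene hydroperoxide, 0.5 mM NADPH, 100 nM GR, 0.01% BSA; buffer 50 mM Tris-HCl pH 7.5, 2 mM EDTA, 150 mM NaCl; Fl 340/450, 0 & 15 min.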

[3] = molecular target: Phospholipid hydroperoxide glutathione peroxidase GPX4 (Homo sapiens) (UniProt P36969); experiment: Primary qHTS Assay for Inhibitors of Recombinant Selenoprotein Glutathione Peroxidase 4 (GPX4) (AID 1845192); further: nearly all actives have a fitted effect of over 65% in size; on activity change, negative = inhibition: series mostly up to about 50 µM; on the % scale 0 is the no-effect control and ±100 the full control effect
Chain of Phospholipid hydroperoxide glutathione peroxidase GPX4 (Homo sapiens) (P36969 whole entry, looked up): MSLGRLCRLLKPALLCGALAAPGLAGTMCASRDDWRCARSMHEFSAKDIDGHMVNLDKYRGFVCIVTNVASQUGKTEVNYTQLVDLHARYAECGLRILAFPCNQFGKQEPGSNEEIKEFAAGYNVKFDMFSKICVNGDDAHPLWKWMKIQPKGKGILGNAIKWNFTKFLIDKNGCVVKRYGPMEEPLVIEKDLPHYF
Procedure, shortened: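 NADPH consumption, followed by fluorescence at 340/450 nm between 0 and 15 min, reports GPX4 activity via coupled glutathione reductase (100 nM). Enzyme 200 nM was pre-exposed to compound 30 min; 0.5 mM cumene hydroperoxide and 1 mM GSH served as substrates.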

[4] = molecular target: Luciferin 4-monooxygenase (Photinus pyralis) (UniProt P08659); experiment: Primary firefly luciferase (FLuc) qHTS assay for identification of artifact compounds. (AID 1845220); further: nearly all actives have a fitted effect of over 60% in size;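 on activity change, negative = inhibition: series mostly up to about 54 µM; plate controls were DMSO vehicle for no effect and no enzyme for full effect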
Procedure, shortened: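 FLuc 10 nM; luciferin 10 uM; ATP 10 uM; Tris-acetate pH 7.6, Mg-acetate 10 mM; 15 min RT preincubation; 5 min reaction; luminescence.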

[5] = Primary fluorescence-based thiol-reactive (MSTI) qHTS assay for identification of artifact compounds. (AID 1845221); further: nearly all actives have a fitted effect of over 65% in size; further: potency means the concentration at half of the fitted maximal effect;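 on activity change, negative = thiol reactive: series mostly up to about 54 µM; thiol-reactive compounds lower the probe fluorescence signal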
Procedure, shortened: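 MSTI probe at 4 uM final in 2% DMSO/PBS pH 7.4; compounds, 1 h at room temperature in dark. Fluorescence Ex/Em 525/598 nm, normalised to Acetyl-MSTI and MSTI, fitted to 4-parameter Hill.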

[6] = tested on: Nanoluciferase (engineered Oplophorus gracilirostris luciferase); experiment: Primary Nanoluciferase (NLuc) qHTS assay for identification of artifact compounds. (AID 1845222);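 further: NLuc secreted into diluted conditioned medium of S16 cells; series mostly up to about 54 µM; 0% = DMSO and -100% = no enzyme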
Procedure, shortened: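 NLuc from S16 cell medium (1:55) plus test compounds, 15 min, room temperature. Luminescence after Nano-Glo (1:100) addition, 5 min.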

[7] = Primary redox qHTS assay for identification of artifact compounds. (AID 1845223);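 further: 0% = DMSO and 100% = reference compound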
Procedure, shortened: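 Amplex Red (25 uM) and HRP (250 mU/mL) in HBSS, with compounds for 15 min, then 250 uM DTT for 30 min, room temperature, dark. Fluorescence 525/598 nm read; normalized to DMSO and 10 uM DA3003; Hill fit.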

CC(C)=CCC/C(C)=C/CC/C(C)=C/COC1OC(COC2OCC(OC3OCC(O)C(O)C3O)C(O)C2O)C(O)C(OC2OC(C)C(OC3OC(C)C(OC4OCC(OC5OC(C)C(O)C(O)C5O)C(O)C4O)C(O)C3O)C(O)C2O)C1O (stereo unspecified)
inactive: outcome [1] inactive [at 9.23 µM] | activity, negative = inhibition [2] 1.32% [at 9.52 µM] | activity change, negative = inhibition [3] 4.38% [at 9.73 µM] | outcome [4] inactive [at 11.6 µM] | activity change, negative = thiol reactive [5] 139% [at 11.5 µM] | activity, negative = inhibition [6] -0.192% [at 11.6 µM] | redox activity (% of DA3003) [7] 11.7% [at 11.5 µM]

C=C(CCC1=C(C)[C@H]2[C@H](CC3[C@@H]4CC=C5C[C@@H](O)C[C@@H](O)[C@]5(C)C4[C@H](O)C[C@@]32C)O1)CO[C@@H]1O[C@H](CO)[C@@H](O)[C@H](O)[C@H]1O (stereo partly specified)
inactive: Potency [2] | Potency [3] | Potency [4] | Potency [5] | Potency [6] | Potency [7]
active: Potency [1] 963 nM

O=C(c1cn(Cc2cncn2Cc2ccc(Br)cc2)cc1-c1cccc2ccccc12)N1CCOCC1
inactive: Potency [2] | Potency [3] | Potency [4] | Potency [5] | Potency [6] | Potency [7]
active: Potency [1] 1150 nM

COC(=O)CCc1cc2ccoc2c(OC)c1O[C@@H]1O[C@H](CO)[C@@H](O)[C@H](O)[C@H]1O
inactive: Potency [1] | Potency [2] | Potency [3] | Potency [4] | Potency [5] | Potency [6] | Potency [7]

C[C@@H]1C(=O)O[C@H]2C[C@]34[C@H]5C[C@@H](C(C)(C)C)[C@]36[C@@H](OC(=O)[C@H]6O)O[C@]4(C(=O)O5)[C@]21O
inactive: Potency [1] | Potency [2] | Potency [3] | Potency [4] | Potency [5] | Potency [6] | Potency [7]

C/C1=C\CCC(C)CCO[C@@H]2O[C@H](CO[C@@H]3OC[C@H](O)[C@H](O)[C@H]3OC1=O)[C@@H](O)[C@H](O)[C@H]2O (stereo partly specified)
active: Potency [5] 8220 nM
inactive: Potency [1] | Potency [2] | Potency [3] | Potency [4] | Potency [6] | Potency [7]

C=C1CC23CC1CCC2C12OC(=O)C(C)(CCC1O)C2C3C(=O)O (stereo unspecified)
inactive: Potency [1] | Potency [2] | Potency [3] | Potency [4] | Potency [5] | Potency [6] | Potency [7]

COc1cc(O)cc(C)c1C(=O)O[C@@H]1[C@H](O)[C@@H](CO)O[C@H]1n1ccc(=O)[nH]c1=O
inactive: Potency [1] | Potency [2] | Potency [3] | Potency [4] | Potency [5] | Potency [6] | Potency [7]

CCNC(=O)Nc1ncc(-c2cc(-c3c(C)cc(OC)cc3C)nc(-c3cnccn3)n2)s1
inactive: Potency [1] | Potency [2] | Potency [3] | Potency [4] | Potency [5] | Potency [6] | Potency [7]

O=C(/C=C/c1ccc(O)cc1)N[C@@H](Cc1ccc(O)cc1)C(=O)O
active: Potency [5] 7360 nM
inactive: Potency [1] | Potency [2] | Potency [3] | Potency [4] | Potency [6] | Potency [7]

O=C1Nc2ccccc2C(O)(c2ccccc2)C1O (stereo unspecified)
inactive: Potency [1] | Potency [2] | Potency [3] | Potency [4] | Potency [5] | Potency [6] | Potency [7]

Cc1cccc(S(=O)(=O)N2CCC[C@@H]2CCN2CCC(C)CC2)c1
inactive: Potency [1] | Potency [2] | Potency [3] | Potency [4] | Potency [5] | Potency [6] | Potency [7]

CC(=O)C1=CCC2C3CCC4CC(O[C@@H]5O[C@H](CO)[C@@H](O[C@@H]6O[C@@H](C)[C@H](O)[C@@H](O)[C@H]6O)[C@H](O)[C@H]5O[C@@H]5O[C@H](CO)[C@@H](O)[C@H](O)[C@H]5O)CCC4(C)C3CCC12C (stereo partly specified)
inactive: Potency [1] | Potency [2] | Potency [3] | Potency [4] | Potency [5] | Potency [6] | Potency [7]

Cn1ncnc1COc1nn2c(-c3cc(F)ccc3F)nnc2cc1C(C)(C)C
active: Potency [1] 1030 nM
inactive: Potency [2] | Potency [3] | Potency [4] | Potency [5] | Potency [6] | Potency [7]

CC1=CC(=O)CC(C)(CO)C1(O)/C=C/C(C)O[C@@H]1O[C@H](CO)[C@@H](O)[C@H](O)[C@H]1O (stereo partly specified)
active: Potency [5] 10300 nM
inactive: Potency [1] | Potency [2] | Potency [3] | Potency [4] | Potency [6] | Potency [7]

O=C(CC1C(=O)Nc2ccccc21)OC[C@H]1O[C@@H](OCCc2ccc(O)cc2)[C@H](O)[C@@H](O)[C@@H]1O (stereo partly specified)
active: Potency [5] 9220 nM
inactive: Potency [1] | Potency [2] | Potency [3] | Potency [4] | Potency [6] | Potency [7]

Cc1nc(C)c(-c2ccc(C3CCC(CC(=O)O)CC3)cc2)nc1C(N)=O (stereo unspecified)
inactive: Potency [1] | Potency [2] | Potency [3] | Potency [4] | Potency [5] | Potency [7]

CC(=O)O[C@]1(C(C)=O)CC[C@H]2[C@@H]3C[C@H](C)C4=CC(=O)C=C[C@]4(C)[C@@]3(F)[C@@H](O)C[C@@]21C
active: Potency [1] 12.9 nM
inactive: Potency [2] | Potency [3] | Potency [4] | Potency [5] | Potency [6] | Potency [7]

CC(O)/C=C/C1(O)C(C)C(O[C@@H]2O[C@H](CO)[C@@H](O)[C@H](O)[C@H]2O)C(O)CC1(C)C (stereo partly specified)
inactive: Potency [1] | Potency [2] | Potency [3] | Potency [4] | Potency [6]

CC(C)(O)/C=C/CC(C)(O)C1C(O)CC2(C)C3CCC4C(C)(C)C(=O)CCC4(C)C3CCC12C (stereo unspecified)
inactive: Potency [1] | Potency [2] | Potency [3] | Potency [4] | Potency [5] | Potency [6] | Potency [7]

CC1(C)CCC(C)(C)c2cc(C3(c4ccc(C(=O)O)cc4)OCCO3)ccc21
inactive: Potency [1] | Potency [2] | Potency [3] | Potency [4] | Potency [5] | Potency [6] | Potency [7]

CC(C)C[C@H](CC(=O)NO)C(=O)N[C@H](C(=O)N[C@@H](C)C(=O)NCCN)C(C)(C)C
inactive: activity change, negative = cell killing [1] -8.71% [at 9.23 µM] | activity, negative = inhibition [2] -2.8% [at 9.52 µM] | activity change, negative = inhibition [3] -8.26% [at 9.73 µM] | activity change, negative = inhibition [4] -1.85% [at 11.6 µM] | activity change, negative = thiol reactive [5] 1.54% [at 11.5 µM] | activity, negative = inhibition [6] 2.44% [at 11.6 µM] | redox activity (% of DA3003) [7] 0.177% [at 11.5 µM]

CC1(C)CC[C@]2(C(=O)O[C@@H]3O[C@H](CO)[C@@H](O)[C@H](O)[C@H]3O)CC[C@]3(C)C(=CCC4[C@@]5(C)CC[C@H](O[C@@H]6O[C@H](C(=O)O)[C@@H](O)[C@H](O)[C@H]6O)C(C)(C)C5CC[C@]43C)C2C1 (stereo partly specified)
inactive: activity change, negative = cell killing [1] 4.17% [at 9.23 µM] | Potency [2] | Potency [3] | activity change, negative = inhibition [4] 0.101% [at 11.6 µM] | activity change, negative = thiol reactive [5] 258% [at 11.5 µM] | activity, negative = inhibition [6] 3.65% [at 11.6 µM] | redox activity (% of DA3003) [7] 15.1% [at 11.5 µM]

C/C=C/C(O)C1OC(=O)CC1Nc1ccc(C(=O)O)cc1 (stereo unspecified)
inactive: Potency [1] | Potency [2] | Potency [3] | Potency [4] | Potency [6]

CC(C)=CCC/C(C)=C/CO[C@@H]1O[C@H](CO)[C@@H](O)[C@H](O)[C@H]1O
inactive: Potency [1] | Potency [2] | Potency [3] | Potency [4] | Potency [5] | Potency [6] | Potency [7]

Cc1cccc(C)c1-n1c(=O)c2cnc(Nc3ccc(N4CCN(C)CC4)cc3)nc2n2c3ccccc3nc12
active: Potency [1] 258 nM
inactive: Potency [2] | Potency [3] | Potency [4] | Potency [6]

COc1cc(Br)c(S(=O)(=O)Nc2ccc(C(F)(F)F)c(O[C@@H]3CCN(C)C3)c2)cc1OC
inactive: Potency [1] | Potency [2] | Potency [3] | Potency [4] | Potency [5] | Potency [7]
